Bioassay records as filed in PubChem BioAssay.
A selection: hits, their analogues and other compounds. The true share with any hit is near 6.5%.
VACV mCherry inh – vaccinia inhibition (mCherry reporter); Vaccinia virus mCherry reporter infection, fluorescence; Potency, µM (highest dose often 36.5 µM), hits mostly inhibitors; actives 0.63% (n = 310,000); calls by dose curve; tested in A549 cells; note: nearly all actives have a fitted effect of over 35% in size
VACV Venus inh – vaccinia inhibition (Venus reporter) | Vaccinia virus Venus reporter expression, fluorescence | Potency, µM (highest dose often 36.5 µM), usual class: inhibitors | actives 0.46% (n = 330,000) | AID 720580; calls by dose curve; tested in A549 cells; note: nearly all actives have a fitted effect of over 30% in size
HCMV inh – human cytomegalovirus inhibition; HFF cells, HCMV-luciferase reporter, 72 h; stronger effect = lower value; activity change, negative = inhibition, % at 57.5 µM; actives 4.5% (n = 410,000); AID 1259415; in the data active = activity change below about -60%; inconclusive = no clear call, values can overlap the other calls; inactive = above about -39%
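Cell-based, HFFs, 1000 cells/well, 16 h 37C; cpds in DMSO + HCMV-luc, MOI 1 PFU/cell; 72 h 37C; OneGlo luminescence after 5 min RT; norm. to buffer vs Salinomycin 10uM.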
FMDV inh – blocks foot and mouth disease virus; FMDV antiviral cell-based qHTS; Potency, µM (titrated, usually from 57.9 µM), usual class: inhibitors; actives 1.2% (n = 410,000); AID 1159524; calls by dose curve; tested in HEK293T cells; note: read-out not given here; nearly all actives have a fitted effect of over 45% in size
Lassa entry inh – blocks Lassa virus binding to or entry into cells; Lassa virus pseudotype entry inhibition, cell reporter; Potency, µM (highest dose often 37.9 µM), usual class: inhibitors; actives 1.2% (n = 300,000); AID 540256; calls by dose curve; tested in HEK293 cells; note: nearly all actives have a fitted effect of over 50% in size
Marburg entry inh – Marburg virus entry inhibition; Marburg virus pseudotyped entry inhibition, cell reporter; Potency, µM (top dose mostly 37.8 µM), usual class: inhibitors; actives 1.8% (n = 300,000); AID 540276; calls by dose curve; tested in HEK293 cells
Numbers stand for hits; n = inactive; u = inconclusive; x = not tested or not shown; ! = a repeat was not active; [ ] = dose if it differs, or a comment.

SMILES | VACV mCherry inh | VACV Venus inh | HCMV inh | FMDV inh | Lassa entry inh | Marburg entry inh
COc1ccc(C2/C(=C(/O)c3ccc4c(c3)CC(C)O4)C(=O)C(=O)N2CCN2CCOCC2)cc1OC (stereo not given) | n | n | n | n | u | n
CC(C)=CCC1=C(O)c2ccccc2C(=O)C1=O | n | n | x | n | x | x
O=C1NC(=O)C2(CCCc3ccc(N(CCCl)CCCl)cc32)N1 (stereo not given) | n | n | -81 | n | u | u
NS(=O)(=O)c1ccc(Nc2nc(-c3ccc(F)cc3)cs2)cc1 | u | n | n | u | n | u
CN1CCc2c1nc1ccccc1c2N=C1CCCN1Cc1ccccc1 | x | x | -61 | n | u | u
CN(CC(=O)Nc1ccccc1C(F)(F)F)C(=O)COc1ncnc2ccccc12 | n | n | n | n | n | n
CCCCC(c1nnnn1CS(=O)(=O)c1ccc(C)cc1)N1CCN(c2ccccc2)CC1 (stereo not given) | n | n | n | n | u | 14µM
Cc1ccc(NC(=O)c2ccc(-c3nn(C)c(=O)c4ccccc34)cc2)cc1 | x | x | n | u | n | n
COc1ccc(CCN2C(=O)CSC2=Nc2ccc(C(C)C)cc2)cc1OC | n | n | u | 20µM | 1.4µM | u
Cc1ncc2c(c1CNS(=O)(=O)c1cccs1)CCN(C(=O)/C=C/c1ccc(F)cc1F)C2 | n | n | x | n | x | x
CC(=O)c1ccc2c(c1)C1C(Cl)C(Sc3ccccc3[N+](=O)[O-])CC1C(c1ccccc1[N+](=O)[O-])N2 (stereo not given) | n | n | -87.9 | n | u | u
CN(C)c1ccc(-c2nc(NC3CCNCC3)c3ccccc3n2)cc1 | 11µM | 11µM | x | n | x | x
CCOc1ccc(Nc2cc3n(c(=O)n2)CCc2cc(OC)c(OC)cc2-3)cc1 | n | n | n | n | 11µM | n
Cc1c(C(=O)NCc2ccc(C(C)C)cc2)sc(=O)n1Cc1ccc(S(=O)(=O)N(C)C)cc1 | n | n | -68 | 11µM | x | x
O=C(NCc1cccc(F)c1)c1cccc(OC2CCN(C(=O)C3CC3)CC2)c1 | n | u | u | 28µM | n | u
COc1ccc(-c2nn(-c3ccccc3)cc2/C=N/N2C(=O)CSC2=S)cc1 | x | x | -96 | n | u | u
CN1CC(=O)N/C1=N\C(=O)Nc1cccc(Cl)c1 | x | x | n | x | x | x
Cn1c(C(=O)NCCc2ccccc2)cc2sc(Cl)cc21 | n | n | n | n | x | u
CCN1C(=S)SC(=O)C1=C1C=C(C)N(CCO)C(C)=C1 | n | n | -68 | x | u | u
Fc1cccc(Cl)c1Cn1c(-c2cccs2)nc2ccccc21 | n[7.34 µM] | n[7.34 µM] | -63 | n | n | n
CCOC(=O)c1c(C)noc1-c1ccc(Br)o1 | n[7.34 µM] | n[7.34 µM] | n | n | n | u
CC1=CC(C)(C(Cl)(Cl)Cl)C(C)=CC1=NO (stereo not given) | n | n | -69 | n | x | x
COc1ccc(CCNc2c(C)c(C)nc3ncnn23)cc1 | u | u | -89 | u | u | u
COc1ccc(NC(=O)CN(C)C(=O)/C=C/c2ccc(S(=O)(=O)N3CCCCCC3)cc2)cc1 | n | n | -77 | n | n | u
Cc1cc(C(=O)COC(=O)Cc2n[nH]c(=O)c3ccccc23)c(C)n1-c1cccc(C(F)(F)F)c1 | n | n | n | u | u | 11µM
SMILES | VACV mCherry inh | VACV Venus inh | HCMV inh | FMDV inh | Lassa entry inh | Marburg entry inh
COc1cc(C2c3cc4c(cc3OC(Nc3ccc(C(=O)O)cc3)C2C)OCO4)cc(OC)c1OC (stereo not given) | u | u | -60 | n | u | u
COc1ccc(-c2nn(-c3ccccc3)cc2/C=N/NS(=O)(=O)c2ccccc2)cc1 | n | n | n | n | n | u
C#CCN1C(=O)C(O)(CC(=O)c2ccc(OC)c(OC)c2)c2cc(Br)ccc21 (stereo not given) | n | n | -62 | n | n | n
C=CCNC(=S)NNC(=O)C(CCC(C)C)CC(C)(C)O (stereo not given) | n | n | -107.3 | n | n | n
Clc1ccc(OCc2nc3ccccc3n2Cc2ccccc2)c(Cl)c1 | n | n | n | n | n | x
COc1ccc(C2C(C#N)=C(N)Oc3c2sc2nc(C)cc(C)c32)cc1 (stereo not given) | n | n | -68 | 40µM | u | u
N/C(Cc1ccc([N+](=O)[O-])cc1)=N\OC(=O)COc1cccc2ccccc12 | x | x | n | n | u | n
COCC1CCN(C(=O)c2ccc3oc(CCc4ccccc4)nc3c2)C1 (stereo not given) | n | n | n | n | x | x
COc1cc(OC)c(NC(=O)c2ccccc2F)cc1Cl | x | x | n | n | x | x
C=C1C(=O)OC2C1CCC(C)C1(O)C=CC(=O)C21C (stereo not given) | u | n | -108.0 | 39.8µM | x | x
C=CCN1C(=O)C(O)(CC(=O)c2ccco2)c2cc(Br)ccc21 (stereo not given) | n | n | -82 | n | x | x
O=C1C=C2C=C[C@H]3C[C@]2(O1)[C@@H]1CCCCN13 | n | u | u | n | u | u
CCOC(=O)c1c(C)c(-c2ccccc2)n(CC(=O)Nc2cc(C)ccc2OC)c1C | n | n | n | n | x | n
CSc1nc(Cl)cc(=O)[nH]1 | n | n | n | n | x | x
N#CC1=C(N)OC2=C(C(=O)CC(c3ccccc3)C2)C1c1ccc2c(c1)OCO2 (stereo not given) | n | n | u | u | 13µM | n
O=C(OC1C2CCC1C1CN(CCc3ccccc3)CC12)c1ccccc1 (stereo not given) | n | n | -68 | u | u | u
CCOc1cc(CN2CCN(c3cccc(C(F)(F)F)c3)CC2)ccc1OC | n | n | n | x | n | u
O=[N+]([O-])c1cc(CN2CCN(c3cccc(C(F)(F)F)c3)CC2)c2cccnc2c1O | n | n | -76 | n | u | u
O=[N+]([O-])c1cc(CN2CCCC2)c2cccnc2c1O | n | n | x | n | n | n
Cc1ncc(Cc2ccccc2)c(C2CCN(S(=O)(=O)C[C@]34CC[C@H](CC3=O)C4(C)C)CC2)n1 | n | n | x | n | x | x
CCc1ccccc1NC(=O)c1ccc2[nH]c(C)c(C)c2c1 | n | n | n | n | u | x
Cc1ccccc1NC(=O)C1CCC(CNS(=O)(=O)c2ccc3c(c2)C(C)(C)C(=O)N3C)CC1 (stereo not given) | n | n | n | u | n | x
C[N+]12CCC(CC1)C(=C(c1ccccc1)c1ccccc1)C2 | u | u | u | n | u | n
Cc1ccc(Cl)cc1NC(=O)c1cc2ccccc2cc1O | x | x | -100 | u | x | x
Cc1oc(-c2cccc3ccccc23)nc1CN1CCN(c2ncnc3ccccc23)CC1 | n | n | u | 16µM | u | u
Cc1cnc(CNc2nc(-c3ccc(N(C)C)cc3)nc3ccccc23)cn1 | 11µM | u | x | n | x | x
NC1(C(=O)O)CCc2cc(C(=O)O)ccc21 (stereo not given) | n | n | x | n | n | n
Cc1sc2ncn(CCn3cnc4sc(C)c(C)c4c3=O)c(=O)c2c1C | x | n | u | 20µM | n | u
